We go through 11 compounds from PubChem BioAssay.

Assay [1] can be described thus: binders of probe aFSTL3 on microarray, primary screen, stem cell growth factor project, biochemical, small-molecule microarray, fluorescence 635/667 (AID 1064).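 Note: measures binding of the biotinylated anti-FSTL3 antibody to printed compounds.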 Particulars: higher = more signal.
A short description of assay [2]: binders from COS7 lysate, DM2A8 probe, primary screen, torsin A project, cell lysate, small-molecule microarray, fluorescence 635/667 (AID 1065). Particulars: higher = more signal, COS7 lysate expressing mutant human TOR1A.
The nature of assay [3]: binders of probe aFGF2 on microarray, primary screen, stem cell growth factor project, biochemical, small-molecule microarray, fluorescence 635/667 (AID 1067).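 Note: measures binding of biotinylated aFGF2 protein to printed compounds on slides; z-score merges feature fluorescence and signal-to-noise across triplicate slides.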 Particulars: higher = more signal.
A short description of assay [4]: binders of probe aFGF10 on microarray, primary screen, stem cell growth factor project, biochemical, small-molecule microarray, fluorescence 635/667 (AID 1071).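 Note: score merges 667 nm spot intensity and signal to noise from triplicate slides.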 Particulars: higher = more signal.
The target in assay [5] is Neurogenic locus notch homolog protein 2 (Homo sapiens) (UniProt Q04721). Nature of the assay: Notch2 binders on small-molecule microarrays, primary screen, biochemical, small-molecule microarray, 635 nm fluorescence, stem cell growth factors (AID 1073). Particulars: Notch2 binding, higher = more signal.
Neurogenic locus notch homolog protein 2 (Homo sapiens), sequence (Q04721 whole entry, looked up, canonical isoform): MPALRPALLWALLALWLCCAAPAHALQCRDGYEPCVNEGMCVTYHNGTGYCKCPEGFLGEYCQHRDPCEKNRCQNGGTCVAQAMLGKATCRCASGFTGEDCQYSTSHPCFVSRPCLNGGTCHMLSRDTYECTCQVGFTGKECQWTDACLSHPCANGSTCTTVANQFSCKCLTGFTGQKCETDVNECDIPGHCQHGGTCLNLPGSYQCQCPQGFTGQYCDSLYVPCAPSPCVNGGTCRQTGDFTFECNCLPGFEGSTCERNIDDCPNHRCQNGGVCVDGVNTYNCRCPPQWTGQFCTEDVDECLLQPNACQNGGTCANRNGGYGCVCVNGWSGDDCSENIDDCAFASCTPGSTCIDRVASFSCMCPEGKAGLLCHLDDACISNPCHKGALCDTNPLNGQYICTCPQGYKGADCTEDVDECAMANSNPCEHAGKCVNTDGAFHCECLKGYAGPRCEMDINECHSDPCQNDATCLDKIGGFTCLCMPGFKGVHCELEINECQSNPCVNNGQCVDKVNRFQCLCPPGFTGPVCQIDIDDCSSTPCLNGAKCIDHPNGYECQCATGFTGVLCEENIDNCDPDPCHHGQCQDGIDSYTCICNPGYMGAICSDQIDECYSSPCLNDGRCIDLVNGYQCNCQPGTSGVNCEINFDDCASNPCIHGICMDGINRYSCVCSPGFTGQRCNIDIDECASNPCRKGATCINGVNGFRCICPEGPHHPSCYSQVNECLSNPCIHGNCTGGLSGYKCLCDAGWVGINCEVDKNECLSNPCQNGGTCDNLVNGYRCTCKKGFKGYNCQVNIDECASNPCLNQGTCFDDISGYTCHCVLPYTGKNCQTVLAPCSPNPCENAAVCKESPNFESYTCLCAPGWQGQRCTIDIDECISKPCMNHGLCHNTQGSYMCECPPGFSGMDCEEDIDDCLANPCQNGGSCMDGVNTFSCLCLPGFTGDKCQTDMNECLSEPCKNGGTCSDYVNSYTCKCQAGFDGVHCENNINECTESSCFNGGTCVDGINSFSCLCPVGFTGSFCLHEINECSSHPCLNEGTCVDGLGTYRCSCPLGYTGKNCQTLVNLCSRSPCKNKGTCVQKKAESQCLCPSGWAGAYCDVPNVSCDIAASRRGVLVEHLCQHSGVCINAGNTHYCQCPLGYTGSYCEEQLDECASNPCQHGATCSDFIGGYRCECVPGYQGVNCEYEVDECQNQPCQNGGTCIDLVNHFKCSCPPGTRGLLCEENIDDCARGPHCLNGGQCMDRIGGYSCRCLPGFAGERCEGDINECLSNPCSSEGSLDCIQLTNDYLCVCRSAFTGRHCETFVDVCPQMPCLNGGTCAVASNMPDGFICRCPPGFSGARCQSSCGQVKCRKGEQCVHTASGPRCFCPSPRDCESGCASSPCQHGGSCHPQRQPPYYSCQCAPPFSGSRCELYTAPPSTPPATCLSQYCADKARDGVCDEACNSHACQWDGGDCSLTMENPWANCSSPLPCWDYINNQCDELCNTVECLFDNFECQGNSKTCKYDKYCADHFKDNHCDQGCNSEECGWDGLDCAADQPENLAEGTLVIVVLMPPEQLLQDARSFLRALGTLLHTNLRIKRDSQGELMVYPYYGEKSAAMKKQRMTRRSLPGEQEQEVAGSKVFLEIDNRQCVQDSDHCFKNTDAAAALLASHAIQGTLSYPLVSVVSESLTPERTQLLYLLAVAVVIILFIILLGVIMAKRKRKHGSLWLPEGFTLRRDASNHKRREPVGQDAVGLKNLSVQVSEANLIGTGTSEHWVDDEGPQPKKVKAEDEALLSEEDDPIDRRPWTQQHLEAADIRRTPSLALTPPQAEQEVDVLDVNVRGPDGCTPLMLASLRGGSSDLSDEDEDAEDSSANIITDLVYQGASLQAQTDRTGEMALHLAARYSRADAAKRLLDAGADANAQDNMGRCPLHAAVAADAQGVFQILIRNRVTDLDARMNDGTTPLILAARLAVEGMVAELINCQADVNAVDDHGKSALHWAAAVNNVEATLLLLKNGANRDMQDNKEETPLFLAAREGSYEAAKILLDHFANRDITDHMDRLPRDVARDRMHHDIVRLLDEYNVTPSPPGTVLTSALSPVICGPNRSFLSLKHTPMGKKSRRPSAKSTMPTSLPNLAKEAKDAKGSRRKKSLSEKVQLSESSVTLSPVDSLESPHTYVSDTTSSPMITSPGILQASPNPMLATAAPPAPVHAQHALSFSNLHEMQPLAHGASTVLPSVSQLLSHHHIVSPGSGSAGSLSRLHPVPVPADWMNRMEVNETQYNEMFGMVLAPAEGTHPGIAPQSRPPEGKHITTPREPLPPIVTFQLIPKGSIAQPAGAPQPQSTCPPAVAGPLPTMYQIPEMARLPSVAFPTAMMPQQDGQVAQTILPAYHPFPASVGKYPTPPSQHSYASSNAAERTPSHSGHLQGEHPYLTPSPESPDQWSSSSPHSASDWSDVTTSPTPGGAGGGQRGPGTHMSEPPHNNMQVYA
The target in assay [6] is Pro-neuregulin-1, membrane-bound isoform (Homo sapiens) (UniProt Q02297). The experiment in a line: NRG1 binders on small-molecule microarrays, primary screen, psychiatric disease protein project, biochemical, small-molecule microarray, fluorescence 635/667 (AID 1075).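 Note: score combines 667 nm spot fluorescence with signal to noise.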 Particulars: NRG1 binding, 635 nm fluorescence, higher = more signal.
Pro-neuregulin-1, membrane-bound isoform (Homo sapiens), sequence (Q02297 whole entry, looked up, the tested form may be a part, canonical isoform): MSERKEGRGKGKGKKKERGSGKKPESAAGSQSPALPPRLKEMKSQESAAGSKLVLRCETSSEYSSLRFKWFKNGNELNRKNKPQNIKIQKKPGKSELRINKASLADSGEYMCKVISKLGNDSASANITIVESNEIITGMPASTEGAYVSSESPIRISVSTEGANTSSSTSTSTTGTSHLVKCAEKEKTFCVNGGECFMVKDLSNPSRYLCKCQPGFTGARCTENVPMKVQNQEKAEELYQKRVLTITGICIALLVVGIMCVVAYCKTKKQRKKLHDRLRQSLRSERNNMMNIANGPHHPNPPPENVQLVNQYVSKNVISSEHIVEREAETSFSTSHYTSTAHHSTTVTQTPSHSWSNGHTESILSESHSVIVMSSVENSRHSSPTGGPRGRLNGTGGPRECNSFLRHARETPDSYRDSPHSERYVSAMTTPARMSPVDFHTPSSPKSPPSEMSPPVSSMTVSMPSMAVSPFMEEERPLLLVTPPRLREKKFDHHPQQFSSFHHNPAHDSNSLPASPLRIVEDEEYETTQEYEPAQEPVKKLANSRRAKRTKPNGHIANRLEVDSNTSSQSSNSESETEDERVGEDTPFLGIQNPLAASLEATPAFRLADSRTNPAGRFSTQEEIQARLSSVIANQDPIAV
The test system of assay [7] is Neuregulin-1 EGF-like domain. Nature of the assay: binders of neuregulin-1 EGF-like domain, primary screen, biochemical, small-molecule microarray, 635 nm fluorescence (AID 1081).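 Note: binding of the protein to compounds printed on small-molecule microarray slides.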 Particulars: small-molecule microarray binding, higher = more signal.
A short description of assay [8]: FRG1 promoter luciferase signal modulators, primary screen, FRG1 inhibition for FSHD, cell-based, C2C12 myotubes, firefly/Renilla luciferase, luminescence (AID 1084). Particulars: higher = more signal, called active from +8 up or from −8 down.
Assay [9] is described as follows: binders of probe aFST on microarray, primary screen, stem cell growth factor project, biochemical, small-molecule microarray, fluorescence 635/667 (AID 1086).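 Note: score merges 667 nm fluorescence with signal-to-noise of each printed compound spot.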 Particulars: higher = more signal.
Assay [10] in a line: binders of probe aHhip on microarray, primary screen, stem cell growth factor project, biochemical, small-molecule microarray, fluorescence 635/667 (AID 1087).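 Note: score merges spot fluorescence at 667nm with spot signal to noise ratio.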 Particulars: higher = more signal.

The source made the active and inactive calls.

With `C=C(/C(=C/C[C@H](OC(C)=O)c1ccccc1OCCO)c1cc(C(=O)OC)ccc1OC)C(C)C`, the composite z-score is -0.243 in [1]; -0.415 in assay [2]; -0.0222 in assay [3]; 0.826 in [4]; -0.0413 in [5]; 0.0648 in assay [6]. Further, the figures for the composite z-score in [7], in assay [9] and in assay [10] were 1.09, -0.36 and 0.126, respectively. For the same compound, in assay [8], the z-score was -0.976 (inactive).
Turning to `COc1ccc(-c2cc3c(c(CCc4ccccc4)n2)[Si](C(C)C)(C(C)C)OC3)cn1`, the composite z-score in assay [1] is -0.33; in [2] it was 0.239; in assay [3] it was -0.0537; in [4] it was 0.0473; in assay [5], 0.247; in [6], -0.352. Besides, the composite z-score in assay [7] worked out at 0.197; in assay [9] it was 0.21; in assay [10], 0.113. Also, the z-score in assay [8] was 0.943 (inactive).
With `CCOC(=O)C1=CC[C@@H](c2ccc(OCc3ccccc3)c(OC)c2)N(S(=O)(=O)c2ccc(C)cc2)[C@H]1c1ccc(SC)cc1`, the composite z-score in [1] is 0.152; in assay [2], 0.718; in assay [3], 0.162; in [4] it was 1.02; in [5] it was 1.54; in assay [6], 0.876. The composite z-score is 1.11 in assay [7], 1.67 in [9] and 0.245 in assay [10]. The z-score in assay [8] was -0.895 (inactive).
For the compound `[N-]=[N+]=Nc1ccccc1[C@H]1OC(c2ccc(OCCCO)cc2)=N[C@@]1(CCS(=O)(=O)c1ccccc1)C(=O)NCCN1CCOCC1`, the composite z-score in [1] came out at 0.052; in [2] it was 0.0825; in [3] it was 0.115; in assay [4] it was 0.839; in [5], 1.28; in assay [6], 1.35. Also, the composite z-score is 1.12 in assay [7], 1.58 in assay [9] and -0.166 in assay [10]. The z-score in assay [8] is 5.72 (inactive).
Regarding `COCC1=C2[C@@H](CCc3ccccc3)OB(O)C[C@@H]2[C@@H]2C(=O)C=CC(=O)[C@@H]2C1`, the composite z-score was -0.265 in assay [1]; 0.42 in assay [2]; -0.051 in [3]; 0.328 in assay [4]; 0.386 in assay [5]; 0.404 in [6]. The composite z-score in assay [7] was 0.952; in [9] it was 0.182; in assay [10] it was -0.0708. Further, the z-score in assay [8] is -0.632 (inactive).
Turning to `CC=CC(O)C1C=CC2C(=O)N(c3ccccc3)C(=O)C2N1Nc1ccccc1F` (stereo not given), the composite z-score in [1] was 0.968; in [2], 0.0233; in [3] it was 0.384; in assay [4] it was 0.547; in assay [5], 0.264; in assay [6], 0.82. Besides, the composite z-score in [7] was determined as 1.36; in [9] it was 1.07; in [10] it was 0.0001. Also, the z-score in assay [8] is 0.584 (inactive).
For `C=CCC(OC(C)=O)[C@@H]1[C@@H](N(Cc2cccc3ccccc23)C(=O)Cc2ccc(OC)cc2)c2cc(OCCCO)ccc2N1C(=O)c1ccc2ccccc2n1` (stereo not given in full), the composite z-score in assay [1] was -0.192; in assay [2], 0.0233; in assay [3] it was 0.0437; in [4], 0.11; in assay [5] it was -0.263; in [6], 0.836. Moreover, the figures for the composite z-score in [7], in [9] and in assay [10] were 0.154, 0.153 and -0.152, respectively. Moreover, in [8], the z-score was -1.76 (inactive).
For `CCOC(=O)C[C@H]1[C@H](OC(=O)c2cc3ccccc3oc2=O)[C@@H](NC(=O)Cc2ccc(OC)cc2)c2cc(OCCCO)ccc2N1C(=O)c1ccc2ccccc2n1`, the composite z-score in assay [1] is -0.19; in assay [2] it was 0.648; in assay [3], -0.127; in [4], 0.403; in [5], 0.848; in [6], 0.35. The composite z-score in [7] is 0.996; in [9] it was 0.0814; in assay [10], -0.123. The z-score in assay [8] was -1.07 (inactive).
Consider `COC(=O)C(CC#Cc1ccc2c(c1)[C@]1(C(=O)N2)[C@H](c2ccccc2OCCO)N2[C@H](c3ccccc3)[C@H](c3ccccc3)OC(=O)[C@H]2[C@@H]1C(=O)NC[C@H](O)c1ccccc1)C(=O)OC`, for which the composite z-score was -0.881 in assay [1]; 0.711 in assay [2]; -0.0307 in assay [3]; 0.767 in [4]; 0.982 in assay [5]; 1.36 in assay [6]. Besides, the composite z-score in assay [7] is 1.25; in assay [9], -0.158; in assay [10], -0.4. Further, in [8], the z-score was -1.42 (inactive).
As to `CCCCC=C[C@@H](NC(=O)c1ccc(-c2ccccc2)cc1)c1ccccc1`, the composite z-score in assay [1] was -0.0095; in assay [2], -0.0424; in [3], -0.021; in assay [4] it was 0.457; in assay [5] it was 1.44; in assay [6], 1.55. The composite z-score in [7] was 0.739; in assay [9] it was 0.517; in assay [10], 0.21. The z-score in [8] was 0.61 (inactive).
Turning to `C=CCNC(=O)[C@H]1[C@@H]2C(=O)O[C@@H](c3ccccc3)[C@@H](c3ccccc3)N2[C@@H](c2ccc(O)cc2)[C@]12C(=O)Nc1ccc(C#CC3(O)CCCCCC3)cc12`, the composite z-score in [1] is 0.0935; in assay [2] it was 1.01; in assay [3], -0.0293; in assay [4], 0.254; in [5] it was -0.459; in [6], 0.865. Further, the figures for the composite z-score in assay [7], in assay [9] and in assay [10] were 0.718, 0.168 and 0.312, respectively. Moreover, the z-score in assay [8] was -0.246 (inactive).
